# Laboratory results published in the supplement of paper PMC6522484.
# ± gives the standard deviation of the averaged measurements.
# Tested on: DLD1
# Assay: TCF/Wnt firefly luciferase reporter signal relative to plate median (fraction of plate median); higher = higher Wnt reporter signal
# Conditions: 5 µM; treatment time 24 h; reporter: 7TFP
# How it was run: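 Signals from firefly luciferase or CellTiterGlo readouts were normalised well by well to the plate median using webcellHTS2, additively and with no log transformation. They came from colorectal cancer cell lines stably holding lentiviral TCF/Wnt firefly luciferase reporters (7TFP or TCF4/Wnt), treated with library compounds at a final 5 µM for 24 h. The mean of two independent replicates is given.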
row,SMILES,TCF/Wnt firefly luciferase reporter signal
1,Nc1nc(=O)c2[nH]c(=O)cnc2[nH]1,0.981 ± 0.098
2,CC#C[C@]1(O)CC[C@H]2[C@@H]3CCC4=CC(=O)CCC4=C3[C@@H](c3ccc(N(C)C)cc3)C[C@@]21C,0.891 ± 0.05
3,CC1(C)C=Cc2cc3ccc(=O)oc3cc2O1,1.21 ± 0.13
4,CN(C)CCOc1ccc(/C(=C(/CCCl)c2ccccc2)c2ccccc2)cc1,0.962 ± 0.12
5,CC(C)(C)CC(C)(C)c1ccc(O)c(Cc2ccc(Cl)cc2Cl)c1,0.86 ± 0.012
6,CC(=O)N[C@@H](CS)C(=O)O,1.1 ± 0.14
7,Cn1c(=O)c2nc[nH]c2n(C)c1=O,1.19 ± 0.014
8,CC(C)CC(NC(=O)OCC1c2ccccc2-c2ccccc21)C(=O)O (stereo in doubt),0.979 ± 0.027
9,C=C1C(=O)[C@]23[C@H](CC[C@@H]1[C@@H]2O)[C@]12CO[C@@]3(O)[C@H](O)[C@H]1C(C)(C)CC[C@@H]2O,0.876 ± 0.015
10,O=c1cc(CO)occ1O [Kojic acid (Biofocus)],1.21 ± 0.13
11,c1coc(CNc2ncnc3[nH]cnc23)c1,0.996 ± 0.1
12,CC(=O)O[C@H]1CC[C@]2(C)C(C[C@@H](OC(C)=O)[C@]3(C)C4=CC(=O)O[C@H](c5ccoc5)[C@@]4(C)CCC23)C1(C)C (stereo partly drawn) [3-DEOXO-3beta-ACETOXYDEOXYDIHYDROGEDUNIN],1.05 ± 0.021
13,NCCNCCNCCN,0.999 ± 0.058
14,CCCc1nn(C)c2c(=O)[nH]c(-c3cc(S(=O)(=O)N4CCN(C)CC4)ccc3OCC)nc12,1.02 ± 0.042
15,Oc1c(Cl)cc(Cl)c2cccnc12,1.03 ± 0.16
16,CC(C)CCC[C@@H](C)[C@H]1CC[C@H]2[C@@H]3CC(=O)[C@H]4C[C@@H](O)CC[C@]4(C)[C@H]3CC[C@]12C [5alpha-CHOLESTAN-3beta-OL-6-ONE],0.904 ± 0.15
17,C[C@H](N)[C@H](O)c1cccc(O)c1,0.918 ± 0.074
18,CC(C(=O)O)c1cccc(Oc2ccccc2)c1 (stereo not given),1.04 ± 0.085
19,Clc1ccc(CSC(Cn2ccnc2)c2ccc(Cl)cc2Cl)cc1 (stereo not given),0.88 ± 0.035
20,CC(=O)O[C@]1(C(C)=O)CC[C@H]2[C@@H]3C=C(Cl)C4=CC(=O)[C@@H]5C[C@@H]5[C@]4(C)[C@H]3CC[C@@]21C,0.81 ± 0.052

row,SMILES,TCF/Wnt firefly luciferase reporter signal
1,CC(=O)OC1CCC2(C)C(=CCC3C2CCC2(C)C(C(C)CCCC(C)C)CCC32)C1 (stereo not given),1.11 ± 0.19
2,CCC(=O)C1(C)OC1C(C)CC(C)C1OC(=O)CC2(O)CC=C(C)C(O2)/C(C)=C/CCCC(OC2CC(OC(N)=O)C(O)C(C)O2)/C=C/C(C)C(O)C1C (stereo not given) [Irumamycin],1.07 ± 0.078
3,CC(=O)O[C@@H]1CC2C(C)(CC[C@H](O)C2(C)C)C2CC[C@]3(C)C(=CC(=O)O[C@H]3c3ccoc3)C21C (stereo partly drawn) [3beta-HYDROXYDEOXODIHYDRODEOXYGEDUNIN],1.15 ± 0.12
4,CCCc1nc(C(C)(C)O)c(C(=O)OCc2oc(=O)oc2C)n1Cc1ccc(-c2ccccc2-c2nnn[nH]2)cc1,1.11 ± 0.11
5,CCOc1ccc(Cc2nccc3cc(OCC)c(OCC)cc23)cc1OCC,0.99 ± 0.13
6,Cc1ccc(Cl)c(Nc2ccccc2C(=O)O)c1Cl,1.04 ± 0.021
7,C=C1CC[C@@H]2[C@](C)(CO)[C@H](O)CC[C@@]2(C)[C@@H]1C/C=C1/C(=O)OC[C@H]1O,1.06 ± 0.042
8,C[C@@H]1O[C@@H](O[C@H]2[C@H](Oc3cc(O)c4c(c3)O[C@H](c3ccc(O)cc3)CC4=O)O[C@H](CO)[C@@H](O)[C@@H]2O)[C@H](O)[C@H](O)[C@H]1O,0.992 ± 0.24
9,c1ccc2c(c1)CCCC2C1=NCCN1 (stereo not given),1.08 ± 0.19
10,CO/N=C(\C(=O)N[C@@H]1C(=O)N2C(C(=O)OC(C)OC(C)=O)=C(COC(N)=O)CS[C@H]12)c1ccco1 (stereo not given in full),0.981 ± 0.027
11,"CC1=CC(=O)CC(C)(C)C1(O)/C=C/C(C)=C\C(=O)O (mixture of isomers) [ABSCISIC ACID (cis,trans; )]",1.08 ± 0.092
12,O=CN(O)CCCC(NC(=O)C(CO)NC(=O)C1COC(c2ccccc2O)=N1)C(=O)NCCC(=O)NC1CCCN(O)C1=O (stereo not given) [Oxachelin hydrate],1.2 ± 0.014
13,Cc1cc(/C=C/c2ccc3cc(N(C)C)ccc3[n+]2C)c(C)n1-c1ccccc1,0.774 ± 0.1
14,CC(C)c1cccc(=O)c(O)c1,1.03 ± 0.073
15,CCOC(=O)c1c(C)cc(OC)cc1O,0.874 ± 0.021
16,CC1=C(/C=C/C(C)=C/C=C/C(C)=C/C=C/C=C(C)/C=C/C=C(C)/C=C/C2=C(C)C(=O)[C@@H](O)CC2(C)C)C(C)(C)C[C@H](O)C1=O,1.06 ± 0.11
17,CC[C@H]1OC(=O)C[C@@H](O)[C@H](C)[C@@H](O[C@@H]2O[C@H](C)[C@@H](O[C@H]3C[C@@](C)(O)[C@@H](O)[C@H](C)O3)[C@H](N(C)C)[C@H]2O)[C@@H](CC=O)C[C@@H](C)C(=O)/C=C/C(C)=C/[C@@H]1CO[C@@H]1O[C@H](C)[C@@H](O)[C@@H](OC)[C@H]1OC,1.1 ± 0.099
18,"CC(C)C1NC(=O)C2CCCN2C1=O (single isomer, unassigned; isomere) [Cyclo(prolylvalyl) (Isomere)]",0.939 ± 0.067
19,COc1c2c(c(O)c3c4c(c(C)cc13)C1OC3(C(OC)OC)OC1C(O[C@H]1C[C@@H](O)[C@@](O)(C(C)=O)[C@H](C)O1)(O4)C3(O)CO)C(=O)C(O)CC2O[C@H]1C[C@@](C)(O)[C@H](OC(C)=O)[C@H](C)O1 (stereo not given in full) [Trioxacarcin B],0.739 ± 0.21
20,CO[C@@]12[C@H](COC(N)=O)C3=C(C(=O)C(C)=C(N)C3=O)N1C[C@@H]1N[C@@H]12,0.974 ± 0.094
